From PubChem BioAssay (NCATS)
Results filed as inconclusive are left out. Calls of active or inactive are those of the source. Unless noted, the call rests on the fitted dose curve; in most records, active means well fitted curve in the direction sought with a large enough effect; inconclusive means small, poorly fitted or top-dose-only effect, or another doubt; inactive means no such curve, though single readings can be large; an effect the other way counts as inactive or inconclusive.

What was measured:
[1] = biological target: Vitamin D3 receptor (Homo sapiens) (UniProt P11473); assay: qHTS assay for small molecule antagonists of vitamin D receptor signaling (AID 588541; calls by dose curve;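 further: receptor activated by calcitriol during compound treatment; series mostly up to about 77 µM; on the % scale 0 is the no-effect control and ±100 the full control effect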)
Sequence of Vitamin D3 receptor (Homo sapiens) (P11473 whole entry, looked up): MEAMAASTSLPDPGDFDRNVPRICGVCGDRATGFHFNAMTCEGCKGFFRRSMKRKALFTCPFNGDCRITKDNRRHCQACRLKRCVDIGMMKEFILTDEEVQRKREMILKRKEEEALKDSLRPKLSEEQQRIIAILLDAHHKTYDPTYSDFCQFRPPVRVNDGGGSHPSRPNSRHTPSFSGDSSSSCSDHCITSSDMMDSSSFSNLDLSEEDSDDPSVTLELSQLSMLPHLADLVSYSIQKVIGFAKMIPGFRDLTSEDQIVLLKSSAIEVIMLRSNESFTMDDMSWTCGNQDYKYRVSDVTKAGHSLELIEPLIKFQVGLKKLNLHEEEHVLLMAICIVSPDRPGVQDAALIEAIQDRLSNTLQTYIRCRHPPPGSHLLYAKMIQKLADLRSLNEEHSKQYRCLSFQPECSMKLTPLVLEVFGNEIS
How it was run: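 Antagonist-mode beta-lactamase reporter assay: HEK293T VDR-UAS-bla cells were exposed to titrated compound alongside 1-alpha,25-dihydroxyvitamin D3 at 3 nM final for 16 h. Values were normalized to the 50 nM agonist control and DMSO basal, with IC50 and efficacy from Hill equation fits.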

[2] = biological target: Vitamin D3 receptor (Homo sapiens) (UniProt P11473); assay: qHTS assay for small molecule agonists of vitamin D receptor signaling (AID 588543; calls by dose curve;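 further: 0% = DMSO basal and 100% = reference agonist control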)
How it was run: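 β-lactamase reporter, VDR-UAS-bla HEK293T, agonist mode. Cells plated 5 h at 37 °C, compound titration 16 h at 37 °C, CCF4 dye 2 h RT, ratio 460/530 nm. Hill fit → EC50, efficacy vs 50 nM 1α,25-(OH)2D3.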

[3] = biological target: Thyroid hormone receptor beta (Homo sapiens) (UniProt P10828); assay: qHTS assay for small molecule agonists of thyroid hormone receptor beta signaling (AID 588545; calls by dose curve)
Sequence of Thyroid hormone receptor beta (Homo sapiens) (P10828 whole entry, looked up): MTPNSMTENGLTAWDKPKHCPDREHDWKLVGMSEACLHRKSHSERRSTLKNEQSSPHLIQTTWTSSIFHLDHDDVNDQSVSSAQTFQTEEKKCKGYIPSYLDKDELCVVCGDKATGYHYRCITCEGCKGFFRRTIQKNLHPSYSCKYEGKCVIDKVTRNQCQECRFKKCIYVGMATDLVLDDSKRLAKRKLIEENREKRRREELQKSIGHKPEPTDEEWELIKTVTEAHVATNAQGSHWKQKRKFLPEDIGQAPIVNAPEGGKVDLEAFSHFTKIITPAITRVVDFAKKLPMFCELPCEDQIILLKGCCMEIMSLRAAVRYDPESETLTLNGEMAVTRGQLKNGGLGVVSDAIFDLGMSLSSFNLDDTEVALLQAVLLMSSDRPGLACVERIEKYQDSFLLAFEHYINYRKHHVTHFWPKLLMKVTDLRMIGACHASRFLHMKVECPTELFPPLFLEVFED
How it was run: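 Cells (2500/well) were seeded, incubated 4 hrs at 37 C, dosed with a compound series, incubated 18 hrs, loaded with CCF4 dye for 2 hrs at RT, then read for fluorescence. Data were scaled between DMSO (0%) and 10 nM T3 (100%).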

[4] = qHTS assay for environmental chemicals that activate the Aryl hydrocarbon Receptor (AhR) signaling pathway (AID 651777); details: 1A2-DRE human hepatoma cells, luciferase, 24 h; activation: stronger effect = higher value; further: % of control where 0% means no effect; nearly all actives have a fitted effect of over 15% in size
How it was run: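 Following a 24 hr incubation with test chemicals at 37 C and 5% CO2, 1A2-DRE human hepatoma cells received One-Glo reagent; after 30 min at room temperature, luciferase output reflected CYP1A2 induction via AhR.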

[5] = biological target: Peroxisome proliferator-activated receptor alpha (Homo sapiens) (UniProt Q07869); assay: qHTS assay for small molecule agonists of the peroxisome proliferator-activated receptor alpha (PPARalpha) signaling pathway (AID 651778); details: PathHunter PPARalpha complementation, chemiluminescence, 6 h; max response: stronger effect = higher value; further: % of control where 0% means no effect
Sequence of Peroxisome proliferator-activated receptor alpha (Homo sapiens) (Q07869 whole entry, looked up): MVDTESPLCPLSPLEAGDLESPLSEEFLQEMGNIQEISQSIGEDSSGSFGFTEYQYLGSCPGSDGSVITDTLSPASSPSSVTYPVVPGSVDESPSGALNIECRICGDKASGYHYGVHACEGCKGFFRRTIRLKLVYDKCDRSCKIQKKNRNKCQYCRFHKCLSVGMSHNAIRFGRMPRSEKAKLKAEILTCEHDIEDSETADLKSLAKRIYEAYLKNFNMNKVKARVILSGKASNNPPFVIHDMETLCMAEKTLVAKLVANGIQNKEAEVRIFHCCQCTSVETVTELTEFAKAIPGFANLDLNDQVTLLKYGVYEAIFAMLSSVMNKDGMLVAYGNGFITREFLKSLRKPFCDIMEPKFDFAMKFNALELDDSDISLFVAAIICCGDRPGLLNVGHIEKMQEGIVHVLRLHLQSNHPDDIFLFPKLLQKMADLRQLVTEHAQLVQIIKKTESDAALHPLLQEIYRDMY
How it was run: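 Chemiluminescence from complemented enzyme reported PPARalpha activation in cells after 6 hr of compound treatment at 37 C. The detection reagent was incubated for 60 min at room temperature, and compounds were scored as agonists.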

[6] = qHTS assay for small molecule agonists of the antioxidant response element (ARE) signaling pathway measured by Nrf2-dependant transcriptional activity (AID 720636; active means well fitted curve in the direction sought with a large enough effect in the repeat runs; an effect the other way counts as inactive or inconclusive;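 further: HepG2 cells with an ARE-driven luciferase reporter; % of control where 0% means no effect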)
How it was run: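 ONE-Glo luminescence, read 30 min after reagent addition at room temperature, reflected ARE reporter activity in HepG2 cells that had been incubated with compound for 16 hr at 37 C in 1% dialyzed FBS.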

[7] = qHTS assay for small molecule agonists of the antioxidant response element (ARE) signaling pathway measured by Nrf2-dependant transcriptional activity - cell viability counter screen (AID 720653; active means well fitted curve in the direction sought with a large enough effect in the repeat runs; an effect the other way counts as inactive or inconclusive; further: on the % scale 0 is the no-effect control and ±100 the full control effect); details: ARE-bla HepG2 viability, CellTiter-Glo ATP luminescence, 16 h; max response: stronger effect = lower value
How it was run: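 Cytotoxicity counter screen: intracellular ATP quantified by CellTiter-Glo luminescence in the same ARE-bla HepG2 plates, after 16 h compound exposure and a 2 h beta-lactamase substrate step.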

[8] = qHTS assay for cell viability of HEK293 cells (AID 743288); details: ATP luminescence (CellTiter-Glo), 18 h; max response: stronger effect = lower value; further: nearly all actives have a fitted effect of over 50% in size; further: potency means the concentration at half of the fitted maximal effect
How it was run: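 ATP luminescence (CellTiter-Glo) reports metabolically competent cell number after parental HEK293 cells, 2,000/well, were treated with DMSO-dissolved compounds for 18 h at 37 C; reagent incubation 30 min, room temperature.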

[9] = qHTS assay for small molecule antagonists of peroxisome proliferator-activated receptor delta signaling (AID 588535; active means well fitted inhibition curve with a large enough effect in the signal ratio, with a control signal flat, not every such curve was filed as active; the % refers to the signal ratio;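 on max response: cells co-treated with a PPAR-delta agonist as stimulator during compound exposure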); details: HEK293T PPARd-UAS-bla, beta-lactamase FRET ratio, 18 h; 460 nm channel
How it was run: (§1)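 Antagonist-mode qHTS using GeneBLAzer PPAR-delta-UAS-bla HEK293T cells; compound exposure 18 hrs at 37 C over a titration. Ratiometric CCF4 fluorescence at 460/530 nm; concentration-response points fitted to the Hill equation.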

[10] = biological target: Peroxisome proliferator-activated receptor delta (Homo sapiens) (UniProt Q03181); assay: as above
Sequence of Peroxisome proliferator-activated receptor delta (Homo sapiens) (Q03181 whole entry, looked up): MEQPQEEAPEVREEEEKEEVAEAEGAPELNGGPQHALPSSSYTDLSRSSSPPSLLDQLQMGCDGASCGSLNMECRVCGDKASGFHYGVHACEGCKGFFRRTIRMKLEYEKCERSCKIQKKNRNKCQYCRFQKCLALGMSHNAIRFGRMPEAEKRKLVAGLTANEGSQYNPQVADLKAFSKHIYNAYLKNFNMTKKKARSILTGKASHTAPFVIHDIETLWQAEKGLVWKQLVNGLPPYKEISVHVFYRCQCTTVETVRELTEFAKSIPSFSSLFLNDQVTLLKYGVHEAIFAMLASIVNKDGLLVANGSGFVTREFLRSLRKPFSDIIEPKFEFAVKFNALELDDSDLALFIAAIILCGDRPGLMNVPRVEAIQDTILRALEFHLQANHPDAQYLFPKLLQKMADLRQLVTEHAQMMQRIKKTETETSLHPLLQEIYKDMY
How it was run: as §1

[11] = qHTS assay for small molecule antagonists of retinoid X receptor alpha signaling (AID 588546; active means well fitted inhibition curve with a large enough effect in the signal ratio, with a control signal flat, not every such curve was filed as active; the % refers to the signal ratio;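 further: cells stimulated with 9-cis-retinoic acid as agonist; on the % scale 0 is the no-effect control and ±100 the full control effect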); details: HEK293T RXRa-UAS-bla, beta-lactamase ratio, antagonist mode; measured here: W530 green channel, cytotoxicity proxy
How it was run: (§2)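 Beta-lactamase reporter inhibition, read as CCF4 fluorescence ratio (ex 405, em 460/530 nm) after 2 h at RT. HEK293T UAS-bla cells, 2500/well, were stimulated with 9-cis-RA at 500 or 100 nM final alongside test compound for 18 h at 37 C.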

[12] = biological target: Thyroid hormone receptor beta (Homo sapiens) (UniProt P10828); assay: qHTS assay for small molecule antagonists of thyroid hormone receptor beta signaling (AID 588547; active means well fitted inhibition curve with a large enough effect in the signal ratio, with a control signal flat, not every such curve was filed as active; the % refers to the signal ratio); details: TR-UAS-bla HEK293, beta-lactamase ratio, antagonist mode, 18 h
How it was run: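 Inhibition of T3-driven (0.4nM final) beta-lactamase reporter activity was measured over 0.59 nM to 92 uM compound after 18 h at 37 C. The cells were GripTite HEK293 TR-UAS-bla in charcoal/dextran-stripped serum, with CCF4 ratio read-out and IC50 from Hill fits.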

[13] = qHTS assay for small molecule activators of the p53 signaling pathway (AID 651743; active means well fitted activation curve with a large enough effect in the signal ratio, not every such curve was filed as active; the % refers to the signal ratio; further: series mostly up to about 92 µM; % of control where 0% means no effect); details: HCT-116 p53RE-bla, beta-lactamase FRET ratio, 16 h; activation: stronger effect = higher value
How it was run: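 A beta-lactamase reporter under p53 response element control, stably carried by HCT-116 cells, reported pathway activation. Test compounds were applied for 16 hours at 37 C, and fluorescence was measured 2 hours after adding the B/G FRET substrate.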

[14] = qHTS assay for small molecule activators of the nuclear factor-kappa B (NF-kB) signaling pathway (AID 651749; active means well fitted activation curve with a large enough effect in the signal ratio; the % refers to the signal ratio; further: series mostly up to about 77 µM; % of control where 0% means no effect); details: NF-kB-bla ME-180 cells, beta-lactamase FRET ratio, 16 h; activation: stronger effect = higher value
How it was run: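 FRET-based beta-lactamase detection in ME-180 cells reports NF-kB response-element-driven transcription following overnight (16 hr) compound treatment.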

[15] = qHTS assay for cell viability of the p53RE-bla HCT-116 cell line (AID 743292); further: on the % scale 0 is the no-effect control and ±100 the full control effect; nearly all actives have a fitted effect of over 55% in size
How it was run: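 After plating at 4,000 cells per well and a 5 h rest at 37 C, HCT-116 cells carrying p53RE-bla received test chemicals in DMSO. Sixteen hours later at 37 C, CellTiter-Glo was added and luminescence recorded following 30 min at room temperature.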

[16] = biological target: Nuclear receptor subfamily 1 group I member 2 (Rattus norvegicus) (UniProt Q9R1A7); assay: qHTS assay for small molecule activators of the rat pregnane X receptor (rPXR) signaling pathway (AID 651751; call rule not given here; further: 0% is about no effect); details: rPXR reporter cells, luciferase (One-Glo), 24 h
Sequence of Nuclear receptor subfamily 1 group I member 2 (Rattus norvegicus) (Q9R1A7 whole entry, looked up): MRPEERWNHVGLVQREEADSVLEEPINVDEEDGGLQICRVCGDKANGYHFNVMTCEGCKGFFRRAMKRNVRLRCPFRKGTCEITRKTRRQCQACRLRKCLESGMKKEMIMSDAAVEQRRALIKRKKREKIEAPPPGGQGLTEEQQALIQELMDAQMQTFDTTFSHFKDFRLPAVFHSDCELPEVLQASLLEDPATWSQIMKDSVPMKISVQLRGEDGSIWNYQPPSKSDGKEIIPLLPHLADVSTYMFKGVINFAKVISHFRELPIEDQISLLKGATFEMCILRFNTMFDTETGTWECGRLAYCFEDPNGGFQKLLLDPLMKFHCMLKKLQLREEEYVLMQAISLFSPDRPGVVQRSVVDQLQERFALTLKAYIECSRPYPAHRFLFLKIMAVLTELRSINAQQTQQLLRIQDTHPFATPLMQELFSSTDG

[17] = qHTS assay for small molecule activators of the human pregnane X receptor (PXR) signaling pathway (AID 720659; call rule not given here; further: 0% is about no effect)
[18] = qHTS assay for small molecule agonists of retinoid X receptor alpha signaling (AID 588544; calls by dose curve;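 on activation: 0% = DMSO basal wells and 100% = reference agonist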); details: HEK293T RXRa-UAS-bla, beta-lactamase reporter, 18 h; 530 nm emission
[19] = biological target: Retinoic acid receptor RXR-alpha (Homo sapiens) (UniProt P19793); assay: as above
Sequence of Retinoic acid receptor RXR-alpha (Homo sapiens) (P19793 whole entry, looked up): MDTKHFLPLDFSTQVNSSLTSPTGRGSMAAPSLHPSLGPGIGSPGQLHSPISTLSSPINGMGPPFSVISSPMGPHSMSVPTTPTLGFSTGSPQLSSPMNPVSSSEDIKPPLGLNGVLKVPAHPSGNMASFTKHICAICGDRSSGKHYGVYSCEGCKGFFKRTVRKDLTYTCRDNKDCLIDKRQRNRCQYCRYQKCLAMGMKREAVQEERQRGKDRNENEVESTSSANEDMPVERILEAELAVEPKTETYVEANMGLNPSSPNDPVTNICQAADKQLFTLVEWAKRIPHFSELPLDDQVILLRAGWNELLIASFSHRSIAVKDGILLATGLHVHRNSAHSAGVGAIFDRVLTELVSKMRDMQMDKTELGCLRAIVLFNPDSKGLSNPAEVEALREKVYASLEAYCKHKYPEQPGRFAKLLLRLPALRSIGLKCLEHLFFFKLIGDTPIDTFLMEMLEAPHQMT

[20] = biological target: Retinoic acid receptor RXR-alpha (Homo sapiens) (UniProt P19793); assay: qHTS assay for small molecule antagonists of retinoid X receptor alpha signaling (AID 588546); details: HEK293T RXRa-UAS-bla, beta-lactamase ratio, antagonist mode;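 further: cells stimulated with 9-cis-retinoic acid as agonist; on the % scale 0 is the no-effect control and ±100 the full control effect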
How it was run: as §2

COC(=O)CSc1cc(N=c2sc(=O)n3n2CCCC3)c(F)cc1Cl
inactive: Potency [1] | outcome [2] | Potency [3] | activation [4] -2.58% | max response [5] 0.865% | Potency [6] | max response [7] 8.69% | max response [8] 4.83%

C1=C/CC/C=C/CC/C=C/CC/1
inactive: Potency [10] | Potency [1] | outcome [2] | Potency [3] | activity change % (negative = inhibition) [12] 0.305% | activation [13] -6.28% | activation [14] 0.104% | max response [5] 0.0417% | Potency [6] | max response [8] -8.62% | Potency [15] | max response [16] 13.1% | outcome [17]
18.8%: max response [9]
5.63%: max response [11]

CCCCCCCCCCCCCCCC
inactive: Potency [10] | Potency [19] | Potency [3] | max response [20] -1.47% | activity change % (negative = inhibition) [12] -0.344% | activation [13] -5.95% | activation [4] 0.0152% | max response [5] 0.236% | Potency [6] | max response [7] -4.36% | max response [8] -2.82% | Potency [15] | max response [16] 1.98% | outcome [17]
0.581%: max response [18]
55.6%: max response [9]
-21.5%: max response [11]

CCOCCOCCOC(C)=O
0.881%: max response [18]
31.4%: max response [9]
-12.8%: max response [11]
inactive: Potency [10] | Potency [1] | outcome [2] | Potency [19] | Potency [3] | max response [20] 7.1% | activity change % (negative = inhibition) [12] 14% | activation [4] -0.223% | max response [5] 0.0175% | Potency [6] | max response [7] 2.87% | max response [8] 0.368% | Potency [15] | max response [16] 0.7% | outcome [17]

C=C[Si](C)(C)O[Si](C)(C)C=C
inactive: Potency [1] | outcome [2] | Potency [19] | Potency [3] | max response [20] -0.957% | activity change % (negative = inhibition) [12] 3.28% | activation [13] -3.83% | activation [14] -0.794% | activation [4] -1.78% | max response [5] -1.71% | Potency [6] | max response [7] -2.71% | max response [8] -5.1% | Potency [15] | max response [16] 0.719% | outcome [17]
11.5%: max response [18]
-11.2%: max response [11]

Cc1ccc(S(=O)(=O)C(I)I)cc1
-69.8%: max response [18]
inactive: Potency [19] | activation [13] 4.66% | activation [14] -6% | activation [4] -11.1% | Potency [6] | outcome [17]

C=C(C)C(=O)OCCN(C)C
inactive: Potency [10] | outcome [2] | Potency [3] | max response [20] 6.15% | activity change % (negative = inhibition) [12] 5.49% | activation [13] -0.52% | activation [4] 0.477% | max response [5] -0.281% | Potency [6] | max response [7] -4.72% | max response [8] -8.88% | Potency [15] | max response [16] 5.37% | outcome [17]
-44.3%: max response [9]
0.555%: max response [11]

BrC1CCC(Br)C(Br)CCC(Br)C(Br)CCC1Br (stereo unspecified)
11.4%: max response [9]
0.976%: max response [18]
inactive: Potency [10] | outcome [2] | Potency [19] | Potency [3] | max response [20] -24.4% | activity change % (negative = inhibition) [12] 9.02% | activation [13] -4.94% | activation [14] 1.45% | activation [4] 1.8% | max response [5] -0.0514% | Potency [6] | max response [7] 0.219% | max response [8] -7.59% | Potency [15] | max response [16] 0.315% | outcome [17]
-2.96%: max response [11]

O=S(=O)(O)c1ccc(N=Nc2cc(S(=O)(=O)O)c3ccccc3c2O)c2ccccc12
inactive: Potency [10] | Potency [1] | outcome [2] | Potency [19] | Potency [3] | activation [13] 2.63% | activation [14] 0.356% | activation [4] 3.98% | Potency [6] | max response [16] -7.09% | outcome [17]
26.6%: max response [9]
4.4%: max response [11]
-24.8%: max response [18]
active: Potency [8] 44.7 µM

CCCCCCc1ccc(N)cc1
-5.49%: max response [11]
inactive: Potency [10] | Potency [1] | outcome [2] | Potency [3] | max response [20] -10.1% | activity change % (negative = inhibition) [12] 1.93% | activation [13] 0.412% | activation [14] 0.791% | activation [4] 2.42% | max response [5] 0.597% | Potency [6] | max response [7] -14.6% | max response [8] -16% | Potency [15] | max response [16] -2.28% | outcome [17]
65.6%: max response [9]

O=C(Cl)c1ccc(C(=O)Cl)cc1
inactive: Potency [10] | Potency [1] | outcome [2] | Potency [19] | Potency [3] | max response [20] 2.6% | activity change % (negative = inhibition) [12] 0.623% | activation [13] -0.615% | activation [4] -0.806% | max response [5] -0.543% | Potency [6] | max response [7] -8.12% | max response [8] -8.26% | Potency [15] | max response [16] -1.54% | outcome [17]
-9.41%: max response [9]
-14.3%: max response [11]
-3.06%: max response [18]

CCCCCCCCCCCC[N+](C)(C)[O-]
-19.7%: max response [9]
inactive: Potency [10] | outcome [2] | Potency [3] | activity change % (negative = inhibition) [12] -1.65% | activation [13] 1.24% | activation [14] 2.53% | activation [4] 9.07% | max response [7] -6.24% | max response [8] -22.6% | Potency [15]

C/C=C/C/C=C\CCCCCCCCOC(C)=O
-14.4%: max response [18]
-5.66%: max response [11]
15.9%: max response [9]
inactive: Potency [10] | Potency [1] | outcome [2] | Potency [19] | Potency [3] | max response [20] -0.494% | activity change % (negative = inhibition) [12] -5.4% | activation [13] -0.736% | activation [14] -0.792% | activation [4] 1.59% | max response [5] -1.2% | Potency [6] | max response [7] 5.44% | max response [8] 0.639% | Potency [15] | max response [16] 0.0563% | outcome [17]
